# High-throughput results as filed in PubChem BioAssay.
# An excerpt weighted towards active compounds, which were near 3% of everything screened.
# SENP7 block = inhibitors of human SENP7 protease; recombinant SENP7, Z-RLRGG-aminoluciferin luminescence, 40 min; 1.5% of 330,000 active; Q9BQF6; inhibition, % at 5 µM;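 active = inhibition above about 50% at the single test dose, limit read from the data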
# SENP8 block-1 = SENP8 protease inhibition. Q96LD8. purified SENP8, Z-RLRGG-aminoluciferin cleavage, luminescence. inhibition, % at 10 µM. 1.2% of 330,000 active. AID 2540; in the data active = inhibition above about 50%
# SENP6 block = blocks the human protease SENP6; Q9GZR1; Recombinant SENP6 catalytic domain, aminoluciferin luminescence; inhibition, % at 10 µM; 1.8% of 330,000 active;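 active = inhibition above about 50% at the single tested dose, limit read from the data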
# Target sequence (Q9GZR1 628-1112 limits assumed): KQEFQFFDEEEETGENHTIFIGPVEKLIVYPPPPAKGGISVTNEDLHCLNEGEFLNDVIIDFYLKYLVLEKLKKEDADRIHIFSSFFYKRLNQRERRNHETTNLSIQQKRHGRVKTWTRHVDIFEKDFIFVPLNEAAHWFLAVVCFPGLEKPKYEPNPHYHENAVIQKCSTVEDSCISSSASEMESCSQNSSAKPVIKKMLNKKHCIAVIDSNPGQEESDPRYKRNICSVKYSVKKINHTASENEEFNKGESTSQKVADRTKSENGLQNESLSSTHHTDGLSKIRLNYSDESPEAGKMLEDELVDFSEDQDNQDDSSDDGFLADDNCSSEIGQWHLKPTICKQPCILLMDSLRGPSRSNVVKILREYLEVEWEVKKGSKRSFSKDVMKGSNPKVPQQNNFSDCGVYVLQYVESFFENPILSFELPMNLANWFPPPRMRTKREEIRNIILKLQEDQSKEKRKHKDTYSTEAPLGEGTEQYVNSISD
# PPC-1+TRAIL kill = PPC-1 cancer cell killing with TRAIL present; PPC-1 cells + TRAIL, ATPLite viability luminescence; cell killing (% activity), % at 4 µM or 5 µM; AID 1443; 0.41% of 220,000 active;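 active = cell killing above 50% in the first pass at 4 µM, then a duplicate retest at 5 µM averaging 50% or more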
# C8 TRAIL sens = caspase-8 TRAIL sensitization; NB7+C8 cells + TRAIL, ATPlite viability luminescence; inhibition (viability loss, TRAIL sensitization), % at 10 µM; AID 624354; 1% of 360,000 active;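 active = compounds causing at least 50% loss of cell viability in the single-dose screen, relative to plate controls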
# SENP8 block-2 = SENP8 (human) protease inhibition | 0.64% of 360,000 active | inhibition, % at 20 µM | recombinant SENP8, Nedd8 substrate fluorescence | Q96LD8; in the data active = inhibition mostly above about 40%, no sharp cut-off; inactive = mostly below about 27%
# SENP8 conf = human SENP8 inhibition, confirmed | 40% of 6,200 active | shares compounds with SENP7 block | inhibition, % at 12.5 µM | AID 488912 | Recombinant SENP8, Z-RLRGG-aminoluciferin luminescence, 60 min;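 active = mean inhibition across replicates above about 50%, limit read from the data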
# SENP6 conf = human SENP6 inhibition, confirmed. shares compounds with SENP7 block. recombinant SENP6, Z-RLRGG-aminoluciferin luminescence. inhibition, % at 12.5 µM. 58% of 6,200 active
# SENP7 confirm = human SENP7 inhibition, confirmed. shares compounds with SENP7 block. recombinant SENP7, Z-RLRGG-aminoluciferin luminescence, 40 min. inhibition, % at 12.5 µM. 69% of 6,200 active
# Casp3 SENP sel = selectivity test for SENP inhibitors: human caspase-3 inhibition; shares compounds with SENP7 block; purified caspase-3, Z-DEVD-aminoluciferin luminescence, 60 min; inhibition, % at 12.5 µM; 60% of 6,200 active; AID 488918;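 active = mean inhibition above about 50%, limit read from the data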
# SENP luc ctr = luminescence interference (SENP counter-screen); shares compounds with SENP7 block; Pre-incubated SENP8/Z-RLRGG-aminoluciferin, luciferase luminescence interference; inhibition, % at 12.5 µM; 39% of 6,200 active; AID 488919;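 active = mean inhibition above about 50% when retested at one dose, limit read from the data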
# Numbers stand for hits; 0 = inactive; - = no result given.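 Rule for the calls, unless noted: active = mean inhibition above about 50% in the one-dose retest (limit read from the data); inactive = the rest.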
SMILES,SENP7 block,SENP8 block-1,SENP6 block,PPC-1+TRAIL kill,C8 TRAIL sens,SENP8 block-2,SENP8 conf,SENP6 conf,SENP7 confirm,Casp3 SENP sel,SENP luc ctr
N#C/C(=C(/O)C(Cl)(Cl)Cl)c1nc2ccccc2[nH]1,75,87,96,0,0,0,90,90,100,91,55
CC1(C(=O)Nc2cccc3c2CCCC3)CCN1C(=O)CCC1CCCC1 (stereo not drawn),-,-,-,-,0,0,-,-,-,-,-
Cc1nc(SCCC(=O)O)c2cc(-c3ccccc3)sc2n1,60,71,72,-,63,0,0,76,0,82,0
CC(=C/c1ccco1)/C=N/N1CCN(c2ccccc2)CC1,95.3,92.1,97.4,0,0,0,0,54.2,0,68.5,0
COC(=O)C1CN(C(=O)COc2ccccc2)c2ccccc2O1 (stereo not drawn),0,0,0,-,0,0,-,-,-,-,-
COc1ccc(-c2cc(C(=O)N3CCCCCC3)no2)cc1,0,0,57.3,-,0,0,0,50.3,82.6,56.3,0
CC(C)(C)c1ccc(/C=C(\C#N)C(=O)NC2CC2)cc1,0,0,0,-,0,0,-,-,-,-,-
COc1cc(OC)c(C(=O)OCC(=O)c2cc(C)n(CC3CCCO3)c2C)cc1OC (stereo not drawn),0,0,0,0,0,0,-,-,-,-,-
CSCCC(C(=O)Nc1c(C)cccc1C)n1c(-c2cc(C)cs2)nc2ccccc21 (stereo not drawn),-,-,-,-,0,0,-,-,-,-,-
CCOc1ccc(-c2nc(-c3cccnc3)no2)cc1,95,85,72,0,58,0,0,73,91,74,0
O=C(Nc1sc2c(c1C(=O)O)CCC2)c1cccc(Cl)c1,68.1,95.1,97.0,-,0,0,96.2,98.6,102.4,94.8,97.5
COc1ccc(/C=C/C(=O)Nc2cccnc2Cl)cc1,91.5,88.9,89.2,-,0,0,0,92.2,100.7,94.6,61.9
COc1ccc2c(c1)CCO[C@]21O[C@H](CCO)C[C@H](O)[C@H]1O,-,-,-,-,0,0,-,-,-,-,-
Cc1cccc(NC(=O)c2ccco2)c1C,0,0,0,-,0,0,-,-,-,-,-
Cc1cc2cc(C#N)c(SCC(=O)Nc3nonc3C)nc2cc1C,0,0,99,-,0,0,0,0,0,0,0
CCOC(=O)CNC(=O)CSc1ncnc2c1cnn2-c1ccc(OC)cc1,0,68.1,70.1,0,0,0,0,0,0,75.4,0
CC(C)CNS(=O)(=O)c1ccc(CCC(=O)N2CCC(C(N)=O)CC2)cc1,0,0,0,0,0,0,-,-,-,-,-
Cc1ccc(Nc2cc(=O)n(C)c(=O)[nH]2)cc1C,-,-,-,-,0,0,-,-,-,-,-
Cc1ccc(/C=C/C(=O)N2CCN(S(=O)(=O)/C=C/c3ccccc3)CC2)o1,0,0,0,0,0,0,-,-,-,-,-
CCC(=O)Nc1ccc(NC(=O)c2ccccn2)cn1,0,0,0,0,0,0,-,-,-,-,-
NC(=O)c1c(NC(=O)c2ccccc2)sc2c1CCN(Cc1ccccc1)C2,0,0,0,-,0,0,-,-,-,-,-
CCN(CC)S(=O)(=O)c1ccc(-n2cnc3cc(C)c(C)cc32)nc1,0,0,0,-,0,0,-,-,-,-,-
Cc1nc(Cl)sc1C(=O)Nc1ccc(C(C)(C)C)cc1,61.8,60.1,0,-,0,0,70.8,64.3,84.4,51.1,0
COC(=O)c1sccc1N/N=C/c1cccc(Oc2ccccc2)c1,96.9,94.9,63.1,0,0,0,0,53.2,0,94.2,0
O=C(O)CCC(=O)Nc1ccc(Sc2ccc([N+](=O)[O-])cc2)cc1,0,0,0,0,0,0,-,-,-,-,-
